Shown are actives, neighbours in structure and some others; about 14% of the full set was active somewhere.
Pf growth 96h: P. falciparum growth inhibition at 96 hour, primary screen for plastid delayed-death inhibitors | P. falciparum luciferase reporter growth, 96 h | Potency, µM (titrated, usually from 28.7 µM), for inactives: at the top dose activity change, negative = inhibition, most hits filed as inhibitors | 320,000 tested, 6.9% active; further: potency means the concentration at half of the fitted maximal effect
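P. falciparum expressing integrated firefly luciferase, in erythrocytes at 2% hematocrit, 0.05% parasitemia, incubated with compounds 96 h at 37 C, 5% CO2. Growth inhibition read as loss of luminescence; two-generation exposure targets delayed-death apicoplast inhibitors.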
HCMV antiviral: human cytomegalovirus inhibition | HFF cells, HCMV-luciferase reporter, 72 h; hits give low values | activity change, negative = inhibition, % at 57.5 µM | AID 1259415 | 410,000 tested, 4.5% active; in the data active means activity change below about -60%; inconclusive means no clear call, values can overlap the other calls; inactive means above about -39%
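Compounds were evaluated in HFFs infected with an HCMV luciferase reporter virus (MOI 1 PFU/cell). Luciferase in lysates collected 72 h post infection served as the replication measure.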
Sm TGR block: S. mansoni TGR enzyme inhibition | 360,000 tested, 3% active | Potency, µM (titrated, usually from 114 µM), for inactives: at the highest dose activity change, negative = inhibition, actives largely listed as inhibitors | Q962Y6 | purified TGR, DTNB reduction, TNB absorbance 405 nm; further: potency means the concentration at half of the fitted maximal effect; nearly all actives have a fitted effect of over 60% in size
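TGR 20 nM + NADPH 100 uM (dispensed conc.), cpd preinc 15 min RT; start with NADPH (500 uM addition) then DTNB (15 mM addition). Kinetic TNB absorbance, 405 nm filter. Four-parameter Hill fit across titration.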
Pf growth 48h: inhibits P. falciparum growth in the first generation, 48 h; AID 504832; P. falciparum luciferase growth in erythrocytes, 48 h; 310,000 tested, 5.9% active; Potency, µM (series often up to 28.7 µM), for inactives: at the highest dose activity change, negative = inhibition, most hits filed as inhibitors; further: potency means the concentration at half of the fitted maximal effect
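Here the parasites carry a stable luciferase gene and grow inside erythrocytes in Albumax-based RPMI medium with compound for one erythrocytic cycle. Activity is scored as loss of luminescent signal.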
Giardia FBPA inh: blocks Giardia fructose-bisphosphate aldolase activity; A8B2U2; purified Giardia FBPA; Potency, µM (doses to about 59.6 µM), inactives show at the highest dose activity, negative = inhibition, most hits filed as inhibitors; 290,000 tested, 0.71% active; further: potency means the concentration at half of the fitted maximal effect; nearly all actives have a fitted effect of over 55% in size
Target sequence (A8B2U2 whole entry, looked up): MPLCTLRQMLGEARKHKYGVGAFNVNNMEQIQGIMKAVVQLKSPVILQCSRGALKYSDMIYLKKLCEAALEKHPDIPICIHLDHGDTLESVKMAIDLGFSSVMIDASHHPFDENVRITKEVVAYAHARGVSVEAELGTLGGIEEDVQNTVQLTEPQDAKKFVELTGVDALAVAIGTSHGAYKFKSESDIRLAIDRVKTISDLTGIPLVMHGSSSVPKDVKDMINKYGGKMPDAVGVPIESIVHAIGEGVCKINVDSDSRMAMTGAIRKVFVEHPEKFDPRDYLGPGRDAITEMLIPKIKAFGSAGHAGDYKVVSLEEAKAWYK
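Giardia FBPA (40 nM reagent) was preincubated 10 min at RT with compound (up to 57.5 uM final), then substrate plus GAPDH/TPI/NAD/arsenate coupling system with diaphorase/resazurin was added; resorufin fluorescence (525/598 nm) was read after 20 min.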
The depositor's hits bear a star; ? = inconclusive; . = not tested or not shown; + = active, no number; [ ] = dose if it differs, or a comment. Unless noted, the call rests on the fitted dose curve; in most records, active means well fitted curve in the direction sought with a large enough effect; inconclusive means small, poorly fitted or top-dose-only effect, or another doubt; inactive means no such curve, though single readings can be large; an effect the other way counts as inactive or inconclusive. On the % scale 0 is the no-effect control and ±100 the full control effect.

SMILES | Pf growth 96h | HCMV antiviral | Sm TGR block | Pf growth 48h | Giardia FBPA inh
COc1cc(Cl)c(C)cc1NC(=O)c1ccccc1NC(=O)CN1CCN(c2ccccn2)CC1 | . | -95* | . | . | .
Cc1cc(NC(=O)CN2CCc3ccccc3C2)nc2c1c(=O)oc1ccccc12 | ? | 64 | ? | 10µM* | -22%
O=C(c1cncc(Br)c1)N1CCN(S(=O)(=O)c2ccc3ccccc3c2)CC1 | . | 10 | . | . | .
Cc1c(C(=O)N/N=C/c2ccccc2)[nH]c2ccc(Cl)cc12 | ? | -70* | -1% | 4% | 3%
CCCc1nc(SCC(=O)N2CCCC2)c2ccccc2n1 | -3% | -89* | 9% | -17% | 7%
Cc1nc2nc(SCC(=O)NCc3ccco3)nn2c(C)c1Cc1c(F)cccc1Cl | ? | -24 | 50µM* | -3% | -1%
CC1CCN(C(=O)C2CCN(S(=O)(=O)c3cc(Cl)ccc3Cl)CC2)CC1 | ? | -87* | 0% | 2% | 11%
CSCC[C@H](N)C(=O)N[C@@H](CO)C(=O)N[C@@H](CCCN=C(N)N)C(=O)N1CCC[C@H]1C(=O)N[C@@H](C)C(=O)N[C@@H](CS)C(=O)N1CCC[C@H]1C(=O)N[C@@H](CC(N)=O)C(=O)N[C@@H](CC(=O)O)C(=O)N[C@@H](CCCCN)C(=O)N[C@@H](Cc1ccc(O)cc1)C(=O)N[C@@H](CCC(=O)O)C(=O)O | . | . | . | . | 0%
O=C(Cn1nc(C(=O)O)c2ccccc2c1=O)Nc1cccc(S(=O)(=O)N2CCCCCC2)c1 | . | -17 | . | . | .
O=c1[nH]c(C2CCN(S(=O)(=O)c3ccc(F)cc3)CC2)nc2c1nnn2Cc1ccc2c(c1)OCCO2 | 20% | -24 | -3% | ? | .
Cc1ccc(S(=O)(=O)C2(C(=O)N3CCCCCC3)CC2)cc1 | 4.1µM* | 3 | 0% | -1% | -1%
COCCCNc1nc2c(-c3ccccc3)nnn2c2ccccc12 | . | ? | 6% | . | .
O=C(NCc1ccccc1)O[C@H]1CC[C@@]23CCCN2C(=O)CCC[C@H]3[C@H]1Cc1ccccc1 | . | -11 | . | . | .
Cc1cc(O)c(C)c2c1CC[C@H]1[C@H](C)C(=O)O[C@H]21 | . | . | . | . | 1%
O=C(c1ccco1)N(Cc1ccccc1)c1cccc([N+](=O)[O-])c1 | 6.6µM* | ? | -21% | ? | -3%
O=C(Nc1ccc(Cl)cc1)c1cc(S(=O)(=O)Nc2ccccn2)ccc1Cl | 31% | -27 | 7% | 0% | 1%
CCCC(=O)N1CCC1(C)C(=O)Nc1ncc(C(=O)OC)s1 (stereo not drawn) | . | 15 | . | . | .
CCNC(=O)c1cc2c(=O)n3cccc(C)c3nc2n(CCc2ccccc2)c1=N | . | -103* | -9% | 1.7µM* | 6%
N#Cc1ccc(OCC(=O)NCCc2ccc(S(N)(=O)=O)cc2)cc1 | -12% | -80* | 6% | 6% | 5%
CCOc1ccccc1N1CCN(CC(O)COc2ccc3c(C)cc(=O)oc3c2)CC1 (stereo not drawn) | -2% | 22 | 2% | 8.3µM* | 4%
O=C(O)CCCCCn1c(O)c(C=C2N=c3ccccc3=N2)sc1=S | ? | -80* | -21% | 8% | -1%
COC(=O)C1=C(C)NC2=C(C(=O)CCC2)C1c1ccsc1 (stereo not drawn) | 35% | . | 6% | 8% | -4%
CC(C)C(C(=O)NCC1CCCO1)N(C(=O)CNS(=O)(=O)c1ccc(F)cc1)C1CCCCC1 (stereo not drawn) | 3% | 11 | -5% | -10% | .
CN1CCCN(c2cc(-c3ccc4ccccc4c3)nc3ccnn23)CC1 | . | -91* | . | . | .
Cc1cc(O)ccc1Nc1nc(-c2sc(N)nc2C)cs1 | 9% | 12 | -27% | -12% | -6%
SMILES | Pf growth 96h | HCMV antiviral | Sm TGR block | Pf growth 48h | Giardia FBPA inh
COC(=O)[C@@]1(Cc2ccc(F)cc2)[C@H]2c3cc(C(=O)N(C)C)n(Cc4ccc(OC(F)(F)F)cc4)c3C[C@H]2CN1C(=O)c1ccccc1 | 2.3µM* | -19 | -10% | 1.9µM* | -10%
CCC(C)NC(=O)Cn1c(=O)n(-c2ccc(C)c(C)c2)c(=O)c2c3c(sc21)CCCCC3 (stereo not drawn) | . | 1 | 8% | . | .
CCOC(=O)N/N=C/c1ccc(OC)c(O)c1 | ? | -15 | -4% | 53% | 16%
CCC(Oc1ccccc1OC)C(=O)Nc1ccc2c(c1)OCCO2 (stereo not drawn) | 27% | -4 | 10% | 29% | .
C=CCn1c(CSc2ccccc2[N+](=O)[O-])n[nH]c1=S | 4% | 66 | -19% | . | -19%
COc1cccc(N2CCN(C(=O)c3ccc(CSc4nc5ccncc5[nH]4)cc3)CC2)c1 | 53% | -87* | -14% | ? | -29%
Cn1c(C(=O)NCc2cccc(Cl)c2)cc2oc3ccccc3c21 | . | -64* | 24% | . | .
COc1ccc(S(=O)(=O)N2c3ccccc3OCC2c2ccccc2)cc1 (stereo not drawn) | ? | ? | 4% | 13µM* | 4%
CCOc1ccc(CN(C)C(=O)CCN2C(=O)c3ccccc3C2=O)cc1OC | 27% | -7 | -6% | -12% | 6%
O=C(COC(=O)c1ccc(S(=O)(=O)N2CCCC2)cc1)Nc1cccc(Br)c1 | -16% | 28 | -1% | 18% | .
CC1CCN(Cc2c(C(=O)O)nnn2-c2nonc2N)CC1 | 1.5µM* | -1 | . | 19% | -15%
COc1cccc(N2CCN(Cc3nc(N)nc(Nc4ccccc4OC)n3)CC2)c1 | 0.33µM* | 10 | -8% | ? | -29%
Cc1[nH]c(=O)[nH]c(=O)c1CCSSCCc1c(C)[nH]c(=O)[nH]c1=O | . | 17 | . | . | .
Cc1ccc2oc(=O)c3c4cc(O)c(O)c(C)c4oc3c2c1 | . | . | . | . | 0%
CCN(CC)S(=O)(=O)c1ccc2c(c1)c(=O)c(C(=O)NCc1ccc(Cl)cc1)cn2C | . | 6 | 1% | . | .
CC1CCCN(Cc2c(O)ccc3c(=O)c(-c4ccc(Cl)cc4)coc23)C1 (stereo not drawn) | -10% | ? | -2% | 1µM* | 7%
Cc1nn(C)c(C)c1S(=O)(=O)N(CC(=O)Nc1ccccn1)c1ccc(C(C)C)cc1 | ? | -23 | 7% | 3% | -2%
CCOC(=O)N1CCC(NC(=O)c2ccc3c(c2)N(Cc2cc(C)ccc2C)C(=O)c2ccccc2S3=O)CC1 (stereo not drawn) | . | -13 | 8% | . | .
Cc1nn(-c2ccccc2)c2sc(C(=O)NCCN3CCOCC3)cc12 | 3.7µM* | 82 | -16% | ? | 2%
Clc1cccc(Sc2ccc(-c3ccccn3)s2)c1 | 24% | 5 | 6% | -5% | 1%
O=C(Cc1nc(=O)c2ccccc2s1)Nc1ccccc1 | 102% | -106* | -31% | 194% | 7%
CC(=O)Nc1ccc(N2C(=O)CC(N3CC(C)OC(C)C3)C2=O)cc1 (stereo not drawn) | -10% | -2 | 22µM* | 15% | -2%
